# Pf growth 96h: P. falciparum growth inhibition at 96 hour, primary screen for plastid delayed-death inhibitors; P. falciparum luciferase reporter growth, 96 h; Potency, µM (doses to about 28.7 µM), for the others: at the highest dose activity change, negative = inhibition, hits mostly inhibitors; 6.9% of 320,000 active; AID 504834; also: potency is read from the fitted curve at half-maximal effect; % is scaled to controls: 0 for no effect and ±100 for the full control effect
#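 Cell-based qHTS: luciferase-tagged P. falciparum in erythrocytes (2% hematocrit, 0.05% parasitemia final) incubated with compounds for 96 hours, 37 C, 5% CO2; luciferase detection reagent then added and luminescence measured.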
# Cycloheximide cs: counter-screen hit for Shiga toxin inhibitors, cycloheximide; 12% of 300,000 active; cell reporter, cycloheximide protein synthesis inhibition counterscreen; AID 2314; max response, %; in the data active = max response mostly above about 13%, no sharp cut-off; inactive = mostly below about 14%; also: read at 38.3 µM for the half of the compounds with a filed dose; 0% is about no effect
# Pf growth 48h: inhibits P. falciparum growth in the first generation, 48 h; P. falciparum luciferase growth in erythrocytes, 48 h; Potency, µM (titrated, usually from 28.7 µM), for the others: top-dose activity change, negative = inhibition, usual class: inhibitors; 5.9% of 310,000 active; AID 504832; also: potency is read from the fitted curve at half-maximal effect; % is scaled to controls: 0 for no effect and ±100 for the full control effect
#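 First compound was added to culture medium, then infected red cells at 0.1% parasitemia and 2% hematocrit (final). After incubation at 37 C under 5% CO2, luciferase detection reagent was dispensed and light output recorded.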
# HCMV antiviral: human cytomegalovirus inhibition; HFF cells, HCMV-luciferase reporter, 72 h; active compounds read low; activity change, negative = inhibition, % at 57.5 µM; 4.5% of 410,000 active; in the data active = activity change below about -60%; inconclusive = no clear call, values can overlap the other calls; inactive = above about -39%; also: % is scaled to controls: 0 for no effect and ±100 for the full control effect
#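 After 16 h attachment at 37C, HFF cells received test compound and HCMV-luciferase (1 PFU/cell); reporter luminescence read 72 h later, data normalized against buffer-only and known inhibitor Salinomycin.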
# Shiga inhibitor: inhibitors of Shiga toxin in Vero cells. Vero cells, Shiga toxin protein synthesis inhibition reporter. inhibition, % at 38.7 µM. 9.2% of 290,000 active. AID 2315; in the data active = inhibition mostly above about 28%, no sharp cut-off; inactive = mostly below about 43%; also: 0% is about no effect
# * marks the source's active call; other numbers are inactive results; u = inconclusive; x = not tested or not shown; ! = not confirmed by another sample; [ ] = another dose, or the depositor's remark. Hits are enriched below; roughly 20% of the tested compounds scored in any of these assays. Unless noted, calls follow the shape of the dose curve; as a rule, active = well fitted inhibition curve with a large enough effect; inconclusive = small, poorly fitted or top-dose-only effect, or another doubt; inactive = no such curve, though single readings can be large or run the other way.
SMILES,Pf growth 96h,Cycloheximide cs,Pf growth 48h,HCMV antiviral,Shiga inhibitor
COc1ccc(C2=NN(C(=O)c3cccs3)C(c3ccc(OC)cc3)C2)cc1 (centres undefined),u,13*,u,24,22
COc1cc(C(=O)Oc2ccccc2/C=N/NC(=O)c2ccc(C)c(Cl)c2)cc(OC)c1OC,u,-2,-14%,-104*,-10
Cc1cc(NC(=O)CN2C(=O)/C(=C/c3cccc(Br)c3)SC2=S)no1,39%,10,6%,20,-12
Cc1cc(Cl)ccc1OCC(=O)Nc1ccc2oc(=O)ccc2c1,12µM*,1,-8%,8,0
CN(c1ccccc1)S(=O)(=O)c1ccc(C(=O)Nc2cccc(S(=O)(=O)N3CCOCC3)c2)cc1,x,x,x,-95*,x
COC(=O)c1sc(N)c(C(=O)OC)c1CSc1nnnn1C,9.3µM*,-6,10µM*,40,-14
CC1=CN2C(=N)/C(=C/c3ccco3)C(=O)N=C2S1,54%,47*,33%,67,72*
C[C@]12CC[C@H]3[C@@H](CCC4=CC(=O)CC[C@@]43C)[C@@H]1CC[C@@H]2C(=O)CO,9.3µM*,1,12µM*,29,-11
COc1ccccc1-c1sc2cc3c(cc2c1C#Cc1ccccn1)OCO3,u,x,-19%,26,x
CCOC(=O)/C(=C\Nc1ccc(OCc2ccccc2)cc1)NC(=O)c1ccccc1,x,x,x,15,x
COC1(OC)C=CC(=O)C=C1NC(=O)c1ccccc1OC(C)=O,x,x,x,-78*,x
Cc1cc(C(=O)Nc2ccc3[nH]ccc3c2)no1,158%,46*,287%,-27,74*
Cc1cc(C)cc(-c2nnc(SCC(=O)N3CCN(C(=O)c4ccco4)CC3)o2)c1,12µM*,-2,u,-10,24
Cc1cccc(OCCCC(=O)Nc2ccccc2C(F)(F)F)c1,u,0,-5%,-6,-9
Cc1cccc(OCC(=O)Nc2ccccc2N2CCCCC2)c1,-10%,-3,u,u,-8
COc1ccccc1Cc1c(-c2ccc(OC)c(OC)c2)nc2ccc(C)cn12,x,x,x,5,x
COc1cc(NC(=S)NCc2cccs2)cc(OC)c1,-23%,7,10%,-10,-2
CCOC(=O)N1CCN(S(=O)(=O)N2CCCC(C(=O)NCCCN3CCCCC3CC)C2)CC1 (centres undefined),0%,-3,u,0,-8
O=C1COc2ccc(-c3cc(-c4ccc(Cl)cc4)c4c(n3)-c3ccccc3OC4)cc2N1,x,x,x,9,x
Cc1cc(NC(=O)Cc2ccccc2)c2ccccc2n1,u,0,-14%,-86*,-10
O=C(O)c1ccc(-n2c(/C=C\c3ccc(O)cc3)nc3ccccc3c2=O)cc1,x,x,x,-14,x
CCCNC(=O)C1(C)CCN(CCS(=O)(=O)c2ccc(C)cc2)C1 (centres undefined),x,x,x,-6,x
CN1C[C@@H]2C[C@H]1CN2c1cc2c(cc1F)c(=O)c(C(=O)O)cn2C1CC1,0.85µM*,x,5.4µM*,13,x
CCN(CC)C(=O)c1ccc(Cc2cn(C)c3ccccc23)nc1,x,x,x,-19,x
CCOC(=O)Cc1ncccc1C(=O)Nc1ccc(Oc2ccccc2)cc1,12µM*,5,8.3µM*,-98*,3
SMILES,Pf growth 96h,Cycloheximide cs,Pf growth 48h,HCMV antiviral,Shiga inhibitor
COc1ccc(C(=O)c2ccccc2)c2c(O)ccc(C(=O)c3ccccc3)c12,x,-6,u,-79*,-22
COc1ccc(O)c(C(=O)c2cnn(-c3ccccn3)c2)c1,37%,33*,21%,-32,63*
O=C(CSc1nnnn1-c1ccccc1)Nc1nsc(-c2ccccc2)n1,x,-2,10%,-16,-9
CN(Cc1ccccc1)S(=O)(=O)c1ccc2[nH]c(=O)oc2c1,5%,1,27%,-5,-2
CCN(CC)C(=O)CSc1ncnc2sc(-c3ccccc3)cc12,x,34,64%,-38,36
O=C(Nc1ccc(Br)cc1)c1cccc(OC(=S)N2CCOCC2)c1,-7%,19*,4%,-77*,50*
CCN1CCN(S(=O)(=O)c2ccc(Cl)c(C(=O)N(CC)CC(=O)Nc3ccc(OC)cc3)c2)CC1,13µM*,-4,-13%,-5,-7
Cc1ccc(NS(=O)(=O)N2CCOCC2)cc1,u,8,22%,51,-6
C/C(N)=C(/C#N)C(=O)COc1ncnc2ccccc12,-3%,-3,27%,14,34
O=C(CCl)N(c1ccccc1)c1ccccc1,4.1µM*,-5,1.7µM*,-98*,-22
CCN1C(=O)[C@H]2[C@@H](c3ccc(SC4CCCCC4)cc3)N[C@@](CC(C)C)(C(=O)OC)[C@H]2C1=O,2.9µM*,x,12µM*,40,x
O=C1/C(=C/c2ccccc2[N+](=O)[O-])COc2ccccc21,u,76*,u,-100*,155*
COc1cccc(CNC(=O)c2cc3cccc4c3n2CC(C)S4)c1OC (centres undefined),x,x,x,0,x
Cc1ccc2c(c1)C(=O)C(=O)N2CC(=O)Nc1ccc(N2CCOCC2)cc1,u,-2,-9%,50,22
O=C(NCc1ccco1)C(c1cccs1)N(C(=O)C1COc2ccccc2O1)c1cccc(O)c1 (centres undefined),u,12,10µM*,u,16
Cn1c(-c2cccs2)[n+](C)c2ccccc21,-11%,0,1µM*,-8,2
CCOCCCNS(=O)(=O)c1ccc(NC(=O)Cc2c(F)cccc2Cl)cc1,1%,-3,u,-23,21
Nc1nc(=O)n(C2OC(CO)C(O)C2O)cc1F (centres undefined),x,x,x,-99*,x
Cc1csc(NS(=O)(=O)c2ccc(Cl)cc2)n1,u,3,25%,19,15
NC1(C#Cc2ccc3oc(=O)c(-n4cc(C5(O)CCCCC5)nn4)cc3c2)CCCCC1,x,x,x,-3,x
COc1ccc(O)c2c(=O)c3c(OC)cc4c(c3oc12)C1C=COC1O4 (centres undefined),x,-6,x,-62*,-16
O=C(CSc1nc(-c2ccccc2)[nH]c1-c1ccccc1)Nc1ccc2c(c1)OCCO2,x,x,x,-28,x
O=C(C1=C[C@@H](c2csc3ccccc23)C[C@@H](OCc2ccc(CO)cc2)O1)N1CCN(Cc2ccc3c(c2)OCO3)CC1,5.2µM*,-2,u,2,2
CNc1nc(-c2c(C)n(C)c3ccc(OC)cc23)cs1,u,-2,18%[0.00184 µM],47,-6
COc1ccc(N2CCN(S(=O)(=O)c3c(C(=O)N4CCOCC4)c(C)n(C)c3C)CC2)cc1,13%,4,13%,0,6
CN(C)[C@@H]1C(=O)C(C(N)=O)=C(O)[C@@]2(O)C(=O)C3=C(O)c4c(O)cccc4[C@@](C)(O)C3[C@H](O)C12 (some centres undefined),12µM*!,x,15µM*!,-12,x
C=CCOc1ccc(/C(O)=C2\C(=O)C(=O)N(CCCOC)C2c2ccc(O)c(OC)c2)cc1 (centres undefined),29%,-3,1%,24,-7
CCOC(=O)C1(Cc2ccccc2C)CCCN(S(=O)(=O)CC)C1 (centres undefined),u,-2,0%,-13,-8
Cc1nonc1NC(=O)CSc1nc2ccccc2[nH]1,92%,-1,28%,-4,7
